This is part of a sample that, as a whole, favours compounds with a hit. Of some 79,000 tested, about 15% had one in any assay. Values without a mark were called inactive. Calls of active or inactive are those of the source. Rule as the data show it: active = growth inhibition above about 70%; inactive = the rest.
What was measured:
[1] = NCI Yeast Anticancer Drug Screen. Data for the rad52 strain (AID 147);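 also: 0% = growth of vehicle-treated control cultures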; details: S. cerevisiae rad52 mutant growth inhibition, active compounds read high
How it was run: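 Genetically altered yeast (DNA damage repair defect) treated with compound; inhibition calculated relative to vehicle.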

[2] = NCI Yeast Anticancer Drug Screen. Data for the rad50EPP+ strain (AID 151);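 also: 0% = growth of vehicle-treated control cultures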; details: S. cerevisiae rad50 mutant strain, active compounds read high
How it was run: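 Strain rad50EPP+; compound exposure; % growth inhibition vs vehicle.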

[3] = NCI Yeast Anticancer Drug Screen. Data for the mgt1 strain (AID 153); details: S. cerevisiae mgt1 mutant growth inhibition, active compounds read high
How it was run: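 Read-out: yeast growth inhibition vs vehicle control. Strain mgt1, drawn from a panel altered in DNA damage repair or cell cycle control.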

[4] = NCI Yeast Anticancer Drug Screen. Data for the rad50 strain (AID 155);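 also: 0% = growth of vehicle-only cultures of the same strain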; details: S. cerevisiae rad50 strain growth inhibition, active compounds read high
How it was run: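 Inhibition values express reduced yeast growth in compound-treated cultures relative to vehicle-treated controls.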

[5] = NCI Yeast Anticancer Drug Screen. Data for the mec2-1 strain (AID 157); details: S. cerevisiae mec2-1 strain, active compounds read high
How it was run: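 Cells of the genetically defined mec2-1 yeast strain are incubated with test compound. Inhibition of growth is calculated against vehicle-treated controls.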

[6] = NCI Yeast Anticancer Drug Screen. Data for the rad14 strain (AID 159);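 also: 0% = growth of vehicle-treated control cultures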; details: S. cerevisiae rad14 strain growth inhibition, active compounds read high
How it was run: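 A mutant yeast strain defective in DNA damage repair is treated with compound; inhibition of its growth is scored against untreated, vehicle-exposed cultures.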

[7] = NCI Yeast Anticancer Drug Screen. Data for the sgs1 mgt1 strain (AID 161);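 also: 0% = growth of cultures given vehicle only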; details: S. cerevisiae sgs1 mgt1 strain, active compounds read high
How it was run: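 Mutant yeast exposed to compound; growth scored against vehicle-only wells.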

[8] = NCI Yeast Anticancer Drug Screen. Data for the CLN2oe strain (AID 163);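 also: 0% = growth of vehicle-only control cultures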; details: S. cerevisiae CLN2oe strain, active compounds read high
How it was run: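 Strain altered in cell-cycle control, incubated with compound; growth compared to solvent-treated controls.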

[9] = NCI Yeast Anticancer Drug Screen. Data for the cln2 rad14 strain (AID 165);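 also: 0% = growth equal to vehicle treated cultures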; details: S. cerevisiae cln2 rad14 strain, active compounds read high
How it was run: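 The screen exposed genetically defined yeast (cln2 rad14) to test compounds and scored growth inhibition relative to vehicle-treated controls.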

[10] = NCI Yeast Anticancer Drug Screen. Data for the bub3 strain (AID 167); details: S. cerevisiae bub3 mutant strain, active compounds read high
How it was run: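 Steps: expose the mutant yeast strain to compound; grow alongside vehicle-treated cultures; measure growth; express inhibition against the vehicle cultures.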

[11] = NCI Yeast Anticancer Drug Screen. Data for the wt2 strain (AID 169);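 also: 0% = growth of vehicle-treated yeast cultures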; details: S. cerevisiae wt2 strain growth inhibition, active compounds read high
How it was run: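 Steps: yeast strain treated with compound; growth recorded; inhibition calculated relative to cultures given vehicle alone.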

[12] = NCI Yeast Anticancer Drug Screen. Data for the mlh1 strain (AID 171);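 also: 0% = growth of vehicle-treated control cultures of the same strain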; details: S. cerevisiae mlh1 strain growth inhibition, active compounds read high
How it was run: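 Yeast screen: mutant strain plus compound, growth scored against vehicle control wells.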

[13] = NCI Yeast Anticancer Drug Screen. Data for the sgs1 strain (AID 173);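 also: 0% = growth of vehicle-only control cultures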; details: S. cerevisiae sgs1 mutant, active compounds read high
How it was run: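 Inhibition of yeast growth served as the measure. The mutant strain was treated with each compound, and growth was normalised to cultures receiving vehicle alone.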

[14] = NCI Yeast Anticancer Drug Screen. Data for the mlh1 rad18 strain (AID 175); details: S. cerevisiae mlh1 rad18 strain growth inhibition, active compounds read high
How it was run: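 Compound-treated yeast growth, normalised to vehicle controls. Strain bears defined DNA repair mutations.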

[15] = NCI Yeast Anticancer Drug Screen. Data for the rad18 strain (AID 177); details: S. cerevisiae rad18 mutant growth inhibition, active compounds read high
How it was run: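 Inhibition values reflect reduced yeast growth compared with vehicle-treated controls, using a strain engineered with a DNA damage repair defect.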

[16] = at 5.0 µM (retest, dose inferred, filed as 0.5)
[17] = at 50.0 µM (retest, dose inferred, filed as 5.0)

CSc1s[s+]c(SC)c1-c1ccccc1
growth inhibition ([1]; at 1.2 µM): 13%
growth inhibition ([1]; at 3.7 µM): 4%
growth inhibition ([1]; at 11.0 µM): 9%
growth inhibition ([1]; at 33.0 µM): 54%
growth inhibition ([1]; at 100.0 µM): 72% (active)
growth inhibition ([2]; at 1.2 µM): 14%
growth inhibition ([2]; at 3.7 µM): 10%
growth inhibition ([2]; at 11.0 µM): 61%
growth inhibition ([2]; at 33.0 µM): 93% (active)
growth inhibition ([2]; at 100.0 µM): 89% (active)
growth inhibition ([3]; at 1.2 µM): 13%
growth inhibition ([3]; at 3.7 µM): 28%
growth inhibition ([3]; at 11.0 µM): 25%
growth inhibition ([3]; at 33.0 µM): 59%
growth inhibition ([3]; at 100.0 µM): 76% (active)
growth inhibition ([4]; at 1.2 µM): -3%
growth inhibition ([4]; at 3.7 µM): 2%
growth inhibition [4, 16]: 28%
growth inhibition ([4]; at 11.0 µM): 11%
growth inhibition ([4]; at 33.0 µM): 58%
growth inhibition [4, 17]: 46%
growth inhibition ([4]; at 50.0 µM): 72.3% (active)
growth inhibition ([4]; at 100.0 µM): 68%
growth inhibition ([5]; at 1.2 µM): 7%
growth inhibition ([5]; at 3.7 µM): -5%
growth inhibition [5, 16]: 48%
growth inhibition ([5]; at 11.0 µM): 1%
growth inhibition ([5]; at 33.0 µM): 51%
growth inhibition [5, 17]: 52%
growth inhibition ([5]; at 50.0 µM): 60.6%
growth inhibition ([5]; at 100.0 µM): 59%
growth inhibition ([6]; at 1.2 µM): -31%
growth inhibition ([6]; at 3.7 µM): -23%
growth inhibition ([6]; at 11.0 µM): -21%
growth inhibition ([6]; at 33.0 µM): 21%
growth inhibition ([6]; at 100.0 µM): 59%
growth inhibition [7, 16]: -6%
growth inhibition [7, 17]: 73% (active)
growth inhibition ([8]; at 1.2 µM): 9%
growth inhibition ([8]; at 3.7 µM): 12%
growth inhibition ([8]; at 11.0 µM): 4%
growth inhibition ([8]; at 33.0 µM): 34%
growth inhibition ([8]; at 100.0 µM): 42%
growth inhibition [9, 16]: 26%
growth inhibition [9, 17]: 59%
growth inhibition ([10]; at 1.2 µM): 9%
growth inhibition ([10]; at 3.7 µM): 12%
growth inhibition [10, 16]: 36%
growth inhibition ([10]; at 11.0 µM): 24%
growth inhibition ([10]; at 33.0 µM): 66%
growth inhibition [10, 17]: 72% (active)
growth inhibition ([10]; at 100.0 µM): 75% (active)
growth inhibition ([11]; at 1.2 µM): -26%
growth inhibition ([11]; at 3.7 µM): -19%
growth inhibition ([11]; at 11.0 µM): -34%
growth inhibition ([11]; at 33.0 µM): 39%
growth inhibition ([11]; at 100.0 µM): 68%
growth inhibition ([12]; at 1.2 µM): -35%
growth inhibition ([12]; at 3.7 µM): -23%
growth inhibition ([12]; at 11.0 µM): -14%
growth inhibition ([12]; at 33.0 µM): 52%
growth inhibition ([12]; at 100.0 µM): 13%
growth inhibition ([13]; at 1.2 µM): -20%
growth inhibition ([13]; at 3.7 µM): -29%
growth inhibition ([13]; at 11.0 µM): -15%
growth inhibition ([13]; at 33.0 µM): 47%
growth inhibition ([13]; at 100.0 µM): 70% (active)
growth inhibition [14, 16]: 34%
growth inhibition [14, 17]: 56%
growth inhibition ([14]; at 50.0 µM): 71.8% (active)
growth inhibition ([15]; at 1.2 µM): 3%
growth inhibition ([15]; at 3.7 µM): 14%
growth inhibition ([15]; at 11.0 µM): 22%
growth inhibition ([15]; at 33.0 µM): 63%
growth inhibition ([15]; at 100.0 µM): 73% (active)
